Common to all, as to experiment: NCI-60 one-dose screen, 48 h (100 = growth as untreated, 0 = no growth, -100 = all killed)
What all share (settings): 10 µM unless noted

The test system of experiment [1] is NCI-H23 lung.
The test system of experiment [2] is NCI-H226 lung.
Experiment [3] concerns NCI-H322M lung.
The test system of experiment [4] is HOP-62 NSCLC.
For experiment [5], the system named is NCI-H460 lung.
Experiment [6] deals with HOP-92 NSCLC.
Experiment [7] has as its system NCI-H522 lung.
Experiment [8] deals with A549/ATCC NSCLC.
In experiment [9] the test system is 786-0 renal.
Experiment [10] has as its system COLO 205 colon.
Experiment [11] has as its system DU-145 prostate.
Experiment [12] has as its system K-562 leukemia.
Experiment [13] relates to MALME-3M melanoma.
The test system of experiment [14] is MDA-MB-231 breast.
In experiment [15] the test system is RXF 393 renal.
Experiment [16] has as its system SF-268 CNS.
The subject of experiment [17] is SF-295 CNS.
The subject of experiment [18] is SF-539 CNS.
For experiment [19], the system named is UACC-257 melanoma.
The subject of experiment [20] is M14 melanoma.

7 molecules from PubChem BioAssay (NCI) can be followed below.

The panel holds about 83,000 compounds, 20% with a hit somewhere; the sample as a whole holds those more often.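 For each line, cells grew in 96-well plates with the test compound present at a single concentration for 48 hours.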 Unmarked numbers belong to inactive results. Activity calls are given as the source filed them. The calls were made as follows: active = growth percent below 10; inactive = the rest.

With `C=CCn1c(=O)c2cnc(Nc3ccc(N4CCN(C)CC4)cc3)nc2n1-c1cccc(C(C)(C)O)n1`, the growth in [1] is 2.22% (active); in experiment [2], 40%; in [3], 14.1%; in [4], 2.56% (active); in experiment [5], 12%; in [6] it was 49.2%. Besides, the growth in experiment [7] was -45.8% (active); in experiment [8] it was 15.9%; in experiment [9], 14%; in experiment [10] it was -29.5% (active); in experiment [11], 17.2%; in [12], 1.55% (active). For the same molecule, the growth was 44.8% in [13]; 9.62% (active) in [14]; -27.1% (active) in experiment [15]; 30.7% in experiment [16]; 34.8% in experiment [17]; -26.3% (active) in experiment [18]. Besides, the results for the growth in experiment [19] and in experiment [20] were 46.1% and 9.79% (active), respectively.
`Cn1c(=O)c(F)c(Nc2ccc(I)cc2F)c2c(=O)n(C[C@@H](O)CO)cnc21`: the growth was 21.5% in experiment [1]; 52.5% in experiment [2]; 14% in experiment [3]; 22.5% in experiment [4]; 62.3% in [5]; -23.8% (active) in experiment [6]. Further, the growth was 41.4% in experiment [7]; 19.2% in experiment [8]; 58.3% in experiment [9]; 2.24% (active) in experiment [10]; 52.1% in [11]; 28.5% in experiment [12]. The growth in experiment [13] is 0.26% (active); in [14], 19%; in experiment [15], -3.91% (active); in experiment [16], 59.5%; in [17] it was 77.5%; in experiment [18], 52.3%. The growth in experiment [19] was -21.4% (active); in experiment [20] it was 6.75% (active).
`CCCCCCCCCNCCCCCCCCC`: the growth was 40.4% in experiment [1]; 69.6% in experiment [2]; 113% in [3]; 76.3% in [4]; 103% in [5]; 8.18% (active) in experiment [6]. The growth in [7] is -3.05% (active); in [8], 99.3%; in experiment [9], 66.5%; in experiment [10] it was -92.8% (active); in [11], 76.5%; in experiment [12], 5.9% (active). For the same molecule, the growth was 18.4% in experiment [13]; 66.3% in experiment [14]; 50.5% in [15]; 79.8% in [16]; 66.6% in experiment [17]; 56.7% in experiment [18]. Also, the growth is 67.2% in experiment [19] and -48.6% (active) in experiment [20].
Take `COc1cc(N2CCC(N3CCN(C)CC3)CC2)ccc1Nc1ncnc(Nc2ccccc2S(=O)(=O)C(C)C)n1`: the growth in experiment [1] is 102%; in experiment [2], 109%; in [3] it was 109%; in experiment [4], 86.7%; in experiment [5], 102%; in experiment [6], 105%. Moreover, the growth was 80.5% in experiment [7]; 104% in experiment [8]; 99.7% in [9]; 99% in experiment [10]; 100% in [11]; 94% in [12]. Moreover, the growth in experiment [13] was 106%; in experiment [14], 95.9%; in experiment [15], 133%; in experiment [16], 100%; in experiment [17], 104%; in experiment [18], 100%. Also, the growth is 108% in experiment [19] and 93.3% in experiment [20].
For the molecule `CCCCCCCC12Cc3ccccc3C1=Nc1c(c3ccccc3n1C)C2=O` (stereo not given), the growth in experiment [1] was 84.8%; in [2], 77.8%; in [3], 88.4%; in [4] it was 84%; in [5], 92.7%; in [6], 93.4%. Moreover, the growth was 48.1% in [7]; 75.5% in [8]; 105% in experiment [9]; 112% in [10]; 120% in [11]; 85.9% in experiment [12]. Further, the growth in experiment [13] was 95.2%; in experiment [14], 82.4%; in [15], 104%; in experiment [16], 100%; in experiment [17] it was 97.4%; in experiment [18], 111%. Also, the growth in experiment [19] was 82.3%; in [20] it was 95.3%.
As for `CO[C@@H](C(=O)N1Cc2[nH]nc(NC(=O)c3ccc(N4CCN(C)CC4)cc3)c2C1)c1ccccc1`, the growth is 36.8% in [1]; 37.3% in [2]; -0.392% (active) in experiment [3]; -6.89% (active) in [4]; 4.44% (active) in [5]; -63.8% (active) in experiment [6]. Besides, the growth in experiment [7] was 12.6%; in experiment [8], 19.1%; in experiment [9], 10.7%; in experiment [10] it was -88.2% (active); in experiment [11] it was 17.6%; in experiment [12], 6.59% (active). Also, the growth in experiment [13] was 48.6%; in [14], 9.92% (active); in experiment [15], -36.4% (active); in experiment [16] it was 1.17% (active); in experiment [17], 31.7%; in [18], -4.34% (active). The values for the growth in experiment [19] and in [20] were 14.2% and 35.8%, respectively.
On to `Cc1nc(N)sc1-c1ccnc(Nc2ccc(N3CCOCC3)cc2)n1`, for which the growth is 43.1% in [1]; 35.6% in experiment [2]; 51.4% in [3]; 11.4% in experiment [4]; 15.9% in [5]; 34.9% in experiment [6]. Moreover, the growth in experiment [7] was 11.6%; in experiment [8] it was 21.9%; in experiment [9], 34.5%; in experiment [10], 1.1% (active); in experiment [11], 33.2%; in experiment [12] it was 59.1%. Also, the growth in experiment [13] is 47.8%; in [14], 29.5%; in experiment [15], 18.3%; in experiment [16] it was 28.5%; in experiment [17], 25.3%; in experiment [18], 25.6%. The growth is 71.9% in [19] and 36.8% in experiment [20].
